Source: PubChem BioAssay AID624330 (Southern Research Specialized Biocontainment Screening …, 2012)
Screen size: about 340,000 compounds; about 2,100 (0.62%) were called active.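 The calls were made as follows: active = first-screen hits whose inhibition reached a set limit at any dose in the follow-up dose series; inconclusive = inhibition above the set first-screen limit but never retested; inactive = the rest.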 The list is a sample of the results. Entries with a potency or affinity are not part of this list.

What follows are compounds tested against Rac GTPase-activating protein 1 (Homo sapiens) (UniProt Q9H0H5) (assay: MgcRacGAP GTPase-activating activity inhibitors, confirmation, biochemical, ADP Hunter fluorescence, primary and confirmatory (AID 624330;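 also: fluorescence reports GDP produced by GAP-driven GTP hydrolysis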)). Conditions: MgcRacGAP-stimulated Rac1 GTP hydrolysis, at 30 µM, active compounds read high, GST-tagged Rac1 F28L mutant substrate.
Chain of Rac GTPase-activating protein 1 (Homo sapiens) (Q9H0H5 whole entry, looked up): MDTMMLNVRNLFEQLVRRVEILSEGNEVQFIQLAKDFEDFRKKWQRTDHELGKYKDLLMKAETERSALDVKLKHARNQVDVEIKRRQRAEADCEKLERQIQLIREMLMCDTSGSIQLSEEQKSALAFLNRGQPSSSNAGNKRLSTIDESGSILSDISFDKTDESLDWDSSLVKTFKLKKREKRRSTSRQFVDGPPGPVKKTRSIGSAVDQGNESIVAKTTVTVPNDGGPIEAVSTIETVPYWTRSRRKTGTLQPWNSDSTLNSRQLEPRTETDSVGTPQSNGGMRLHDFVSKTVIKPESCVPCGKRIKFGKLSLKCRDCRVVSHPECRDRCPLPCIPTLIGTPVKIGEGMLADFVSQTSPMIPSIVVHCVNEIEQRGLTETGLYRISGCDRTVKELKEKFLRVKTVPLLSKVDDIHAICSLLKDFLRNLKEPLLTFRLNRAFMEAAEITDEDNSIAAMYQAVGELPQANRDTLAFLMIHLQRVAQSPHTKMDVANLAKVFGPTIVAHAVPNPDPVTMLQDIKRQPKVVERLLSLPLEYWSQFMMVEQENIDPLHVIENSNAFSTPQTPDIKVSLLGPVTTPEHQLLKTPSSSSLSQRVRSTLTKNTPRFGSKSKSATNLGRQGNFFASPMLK

inhibition, inactive:
N#Cc1nc(COc2ccc(F)cc2)oc1N1CCC(Cc2ccccc2)CC1 0.56%, N#Cc1ccc(N/N=C/c2ccccc2)c([N+](=O)[O-])c1 2.61%, Cc1sc(NC(=O)c2ccc(F)cc2)c(CN2CCCCCC2)c1C 13.7%, CCn1c(CC(=O)Nc2ccc(Cl)c(Cl)c2)nnc1SCc1ccc(Cl)cc1 11.6%, Cc1sc2ncn(CC(=O)N3CCCCC3)c(=O)c2c1C 6.45%, O=C(Nc1ccncc1)C1CC(=O)N(c2ccccc2)C1 (configuration not stated) 0.29%, CCN1C(=O)[C@H]2[C@@H](c3ccc(Cl)cc3)N3C(=O)CN(Cc4ccccc4)C(=O)[C@@]3(C)[C@H]2C1=O 5.83%, N#CCCNc1ccc(OCCC#N)cc1 11.4%, CCOc1ccc(NCCC#N)cc1 30.3%, CCC(=O)Nc1cccc(C(=O)/C=C/c2cc(Br)ccc2OC)c1 7.87%, CCC(CO)N=C1CC(C)(C)CC(=O)/C1=C(/O)CCCN1C(=O)c2ccccc2C1=O (configuration not stated) 0.34%, COc1cc2nc(N3CCN(C(=O)c4ccco4)CC3)nc(N)c2cc1OC 17.7%, COc1cc2nc(N3CCN(c4cc(C)ccc4C)CC3)nc(N)c2cc1OC 4.78%, COC(=O)[C@H](CC(C)C)NC(=O)NCCCc1ccccc1 3.77%, O=C(CCNS(=O)(=O)c1cccc2nsnc12)NCCC1=CCCCC1 11.7%, Cc1cccc(OCC(=O)Nc2ccc3c(C)cc(=O)oc3c2)c1 -2.83%, Nc1ccc(N2CCCCC2)cc1N1CCCCC1 10.4%, N#Cc1ccc(N2CCN(c3ccc(F)cc3)CC2)cc1 7.18%, CC(=O)Nc1ccc(N2CCN(C(C)=O)CC2)cc1 8.62%, CN1CCN(c2ccc(C(=O)c3ccc(F)cc3)cc2)CC1 12.6%, CC(=O)N1CCN(c2ccc([N+](=O)[O-])cc2)CC1 5.88%, Cc1nn(-c2cc(N3CCCCC3)ccc2N)c(=O)c2ccccc12 12.5%, CN1CCN(S(=O)(=O)c2ccc(N)cc2)CC1 -0.77%, Nc1nc(N2CCN(c3ccc(F)cc3)CC2)n[nH]1 12.1%, OCC1CCCN(C(=S)NCCc2ccccc2)C1 (configuration not stated) 2.94%, O=C(Cn1cnc2c(nnn2Cc2ccc(Cl)cc2)c1=O)NC1CCCC1 7.49%, COc1cc(SC)ccc1C(=O)OCC(=O)NCCC1=CCCCC1 -5.82%, C=CCn1c(SC(C)C(=O)NC2CC2)nnc1-c1ccoc1C (configuration not stated) 4.4%, CCOc1cccc(C(=O)NNC(=O)C2C3C=CC(C3)C2C(=O)O)c1 (configuration not stated) 5.45%, CCCN1Cc2cccc(C(=O)NCCc3ccccc3)c2C1=O 5.13%, Cc1ccc(-c2nn(-c3ccccc3)cc2C(=O)Nc2ccc(C)c(S(=O)(=O)N3CCOCC3)c2)cc1 -2.39%, COc1ccc(C(CNS(=O)(=O)c2ccccc2)N2CCN(C)CC2)cc1 (configuration not stated) 1.91%, O=C(CSc1ccccc1)Nc1ccc(N2CCN(c3ccccc3)CC2)c(F)c1 5.08%, CCN1CCN(c2ccc(NC(=O)Cc3ccccc3)cc2)CC1 6.87%, O=C(c1cccs1)N1CCN(c2ccc(F)cc2)CC1 13.3%, CCN1CCN(c2ccc(NC(=O)c3ccc(Br)o3)cc2)CC1 8.5%, O=C(c1cccs1)N1CCN(c2ccccc2)CC1 -0.45%, O=C(Nc1ccc(N2CCN(c3ccccc3)CC2)c(F)c1)C1CC1 5.36%, Cc1ccccc1C(=O)Nc1cc(NC(=O)c2ccccc2C)cc(C(=O)O)c1 10.1%, O=S(=O)(c1ccc(F)cc1)c1nc(-c2ccccc2)oc1N1CCOCC1 9.44%, CC(=O)c1cccc(NC(=O)Cn2cnc(S(=O)(=O)N3CCCCC3)c2)c1 2.19%, CCS(=O)(=O)N1Cc2ccccc2CC1C(=O)N(C)Cc1ccc(OC)cc1OC (configuration not stated) 5.19%, CCOc1cccc(-c2c(C(=O)N/N=C/c3ccc(C)s3)nnn2-c2nonc2N)c1 0.29%, COc1ccc(C2SCCN2S(=O)(=O)c2ccc(F)cc2)cc1OC (configuration not stated) 6.1%, O=C(NCCCN1CCCC1=O)c1cccc(S(=O)(=O)N2CCN(c3ccc(F)cc3)CC2)c1 1.69%, COc1ccc(C(=O)NCc2cc(C)nc3ccccc23)cc1 -16.4%, COc1ccc2[nH]c(=O)c(CNc3ccccc3)cc2c1 9.73%, COc1ccc(Nc2c3ccccc3nc3ccccc23)cc1 17.9%, COc1cccc(CNc2cnc3ccccc3c2)c1O 1.26%, COc1ccc(NC(=O)CSc2nc3ccccc3cc2Cc2ccccc2)cc1 3.45%, CCOc1ccc(NCc2cc3cc(OC)ccc3[nH]c2=O)cc1 15.8%, COc1ccc(-c2cccc([C@H]3[C@@H]4C=CCC[C@@]4(C)C(=O)N3Cc3ccccc3)c2)cc1 12.4%, Cc1cccc(C(=O)Nc2cc(NC(=O)c3cccs3)ccc2C)c1 5.54%, CCOc1ccccc1CN1CCN(C2CCSCC2)CC1CCO (configuration not stated) 7.4%, CN(CC(=O)Nc1ccc(SC(F)F)cc1)C1CCCCC1 9.96%, Nc1ccc2nc(-c3cccc(-c4nc5ccc(N)cc5[nH]4)n3)[nH]c2c1 16.5%, Nc1ccc2cn[nH]c2c1 2.65%, COc1ccc(-c2cc(CCCC(=O)NCCc3ccc(OC)cc3OC)no2)cc1 -0.07%, Cc1sc2nc(CN3CCOCC3)nc(N3CCC(C(N)=O)CC3)c2c1C -3.61%, Cc1sc2nc(CN3CCOCC3)nc(Cl)c2c1C 5.87%, CCC(=O)Nc1cccc(NC(=O)CSc2nc3c(c(=O)n(C)c(=O)n3C)n2C)c1 7.76%, O=C(COc1ccc2ccc(=O)oc2c1)N1CCc2ccccc21 -9.6%
